In PubChem BioAssay (Tox21):
Results filed as inconclusive are left out. Calls of active or inactive are those of the source. Unless noted, calls come from the whole dose curve; as a rule, active = well fitted curve in the direction sought with a large enough effect in the repeat runs; inconclusive = weak or mixed curves; inactive = no such curve, though single readings can be large; an effect the other way counts as inactive or inconclusive.

Experiments:
[1] = qHTS assay to identify small molecule antagonists of the androgen receptor (AR) signaling pathway using the MDA cell line in the presence of 0.5 nM R1881 - cell viability counter screen (AID 1259242); note: nearly all actives have a fitted effect of over 45% in size
In short: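 Cells seeded at 3,000/well and allowed 5 hr at 37C, 0% CO2 before compound transfer and R1881 (0.5 nM final) addition; 16 hr later, live-cell protease fluorescence indicated cytotoxicity.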

[2] = target: Androgen receptor (Homo sapiens) (UniProt P10275); test: qHTS assay to identify small molecule antagonists of the androgen receptor (AR) signaling pathway using the MDA cell line in the presence of 0.5 nM R1881 (AID 1259243); note: nearly all actives have a fitted effect of over 50% in size
Sequence of Androgen receptor (Homo sapiens) (P10275 whole entry, looked up): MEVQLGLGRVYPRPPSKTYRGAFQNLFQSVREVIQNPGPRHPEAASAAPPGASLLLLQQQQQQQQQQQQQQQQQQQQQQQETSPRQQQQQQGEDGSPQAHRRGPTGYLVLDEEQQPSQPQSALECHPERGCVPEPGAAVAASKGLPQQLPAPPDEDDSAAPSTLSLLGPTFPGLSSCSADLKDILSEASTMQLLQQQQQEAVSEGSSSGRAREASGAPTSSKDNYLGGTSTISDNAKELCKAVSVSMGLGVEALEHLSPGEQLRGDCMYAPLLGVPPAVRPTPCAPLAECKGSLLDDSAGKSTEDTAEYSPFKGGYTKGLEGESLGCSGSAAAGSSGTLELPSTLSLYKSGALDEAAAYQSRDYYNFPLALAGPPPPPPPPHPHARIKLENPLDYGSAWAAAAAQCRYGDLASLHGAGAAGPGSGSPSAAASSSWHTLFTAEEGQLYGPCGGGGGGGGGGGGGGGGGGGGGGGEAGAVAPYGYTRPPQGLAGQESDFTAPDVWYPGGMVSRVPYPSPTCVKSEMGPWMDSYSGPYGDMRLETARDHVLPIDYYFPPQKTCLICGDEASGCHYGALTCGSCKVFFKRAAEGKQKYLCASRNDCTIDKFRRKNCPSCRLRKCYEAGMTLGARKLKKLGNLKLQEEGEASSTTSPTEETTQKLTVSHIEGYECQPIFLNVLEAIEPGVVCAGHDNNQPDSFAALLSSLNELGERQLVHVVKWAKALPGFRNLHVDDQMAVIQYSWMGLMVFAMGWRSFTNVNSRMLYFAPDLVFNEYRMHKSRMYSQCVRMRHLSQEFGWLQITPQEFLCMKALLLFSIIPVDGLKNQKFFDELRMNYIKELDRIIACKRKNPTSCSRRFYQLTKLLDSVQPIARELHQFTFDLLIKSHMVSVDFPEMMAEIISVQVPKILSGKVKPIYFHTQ
In short: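 Luminescence from an AR/GR-responsive MMTV-luciferase construct in MDA-kb2 breast carcinoma cells, read 30 min after ONE-Glo, following 16 hr co-treatment with compounds and 0.5 nM R1881.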

[3] = qHTS assay to identify small molecule HDAC inhibitors (AID 1259364); note: potency is the fitted concentration of half-maximal effect;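 note: wild-type HCT-116 cells with endogenous class I/II HDAC activity; nearly all actives have a fitted effect of over 45% in size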; for activity change, negative = inhibition: top concentration of the series differs between compounds
In short: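 HCT-116 wt cells, 1,500/well, overnight attach. Compounds (DMSO) 2 h, 37 °C. HDAC-Glo I/II, 30 min RT. Luminescence.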

[4] = qHTS assay to identify small molecule agonists of the sonic hedgehog signaling (Shh) pathway - cell viability counter screen (AID 1259366); note: nearly all actives have a fitted effect of over 50% in size
In short: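 NIH/3T3-derived 3T3 Gli1-Luc cells (stable Gli1-responsive firefly luciferase reporter) were seeded, rested 4 hr at 37 C/5% CO2, then exposed to compounds in DMSO for 24 hr; viability was read by CellTiter-Fluor fluorescence in the same wells.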

[5] = qHTS assay to identify small molecule antagonists of the sonic hedgehog signaling (Shh) pathway - cell viability counter screen (AID 1259367); note: nearly all actives have a fitted effect of over 55% in size
In short: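 Conditioned medium drove Shh signaling in 3T3 Gli1-Luc cells exposed to compounds at 37C and 5% CO2. Viability was determined from CellTiter-Fluor fluorescence, with reagent incubated 1 hr after 23 hr of treatment.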

[6] = qHTS assay to identify small molecule agonists of the sonic hedgehog signaling (Shh) pathway (AID 1259368; calls by dose curve; note: nearly all actives have a fitted effect of over 15% in size; note: potency is the fitted concentration of half-maximal effect; for activity change: series mostly up to about 92 µM)
In short: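 Following a 24 hr incubation with DMSO-dissolved compounds at 37 C, 5% CO2, Gli1-Luc NIH/3T3-derived cells received luciferase reagent for 30 min at room temperature prior to luminescence measurement.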

[7] = qHTS assay to identify small molecule antagonists of the sonic hedgehog signaling (Shh) pathway (AID 1259369; calls by dose curve; note: nearly all actives have a fitted effect of over 45% in size)
In short: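 Read-out is luminescence from a firefly luciferase gene controlled by the Gli1 response element, in 3T3Gli1-Luc cells pre-incubated 4hr then exposed to compounds and conditioned medium for 24hr.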

[8] = qHTS assay to identify small molecule agonists of the androgen receptor (AR) signaling pathway in the presence of an antagonist - cell viability counter screen (AID 1259379);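 note: MDA-kb2 human breast cancer cells carrying an MMTV luciferase reporter; series mostly up to about 92 µM; nearly all actives have a fitted effect of over 25% in size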
In short: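 Each compound was tested at 15 concentrations on MDA-kb2 cells in the presence of 3.0uM nilutamide. Viability was measured by CellTiter-Fluor fluorescence after a 16 hr incubation at 37C in a CO2-free atmosphere.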

[9] = target: Androgen receptor (Homo sapiens) (UniProt P10275); test: qHTS assay to identify small molecule agonists of the androgen receptor (AR) signaling pathway in the presence of an antagonist (AID 1259381; calls by dose curve; note: nearly all actives have a fitted effect of over 15% in size; note: potency is the fitted concentration of half-maximal effect)
In short: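 Plated MDA-kb2 cells (3,000/well) were pre-incubated 5hr, given nilutamide (3.0uM final) or buffer, then dosed with compounds in DMSO at 15 concentrations. Luciferase activity was quantified by luminescence after 16hr at 37C.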

[10] = qHTS assay to identify small molecule antagonists of the estrogen receptor beta (ER-beta) signaling pathway - cell viability counter screen (AID 1259382); note: series mostly up to about 92 µM; nearly all actives have a fitted effect of over 55% in size
In short: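 CellTiter-Glo ATP luminescence measured after the LiveBLAzer read in the same wells; ER-beta-UAS-bla HEK293T cells, 16 hr compound treatment with 1nM 17-beta-estradiol agonist at 37C, 5% CO2.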

[11] = qHTS assay to identify small molecule agonists or antagonists of the thyroid stimulating hormone receptor (TSHR) signaling pathway - wild type cell line counter screen (AID 1259384; calls by dose curve)
In short: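 Wild-type HEK293 cells were plated 18 h at 37 C/5% CO2, pin-dosed with compound plus Ro20-1724 medium, held 30 min at room temperature, then given cAMP-d2 and anti-cAMP-cryptate; fluorescence was read after 1 h. Fifteen concentrations, triplicate.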

[12] = qHTS assay to identify small molecule agonists of the estrogen receptor alpha (ER-alpha) signaling pathway in the presence of an antagonist - cell viability counter screen (AID 1259386);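 note: series mostly up to about 92 µM; cells exposed to compounds for 22 h at 37 °C before the viability read; nearly all actives have a fitted effect of over 30% in size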
In short: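 Using estrogen-depleted VM7Luc4E2 cells, the 15-concentration compound series was applied together with 10.0nM ICI-182,780 and incubated 22hr at 37C/5% CO2. Cell viability was then scored by CellTiter-Fluor.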

[13] = qHTS assay to identify small molecule HDAC inhibitors - cell viability counter screen (AID 1259365); note: series mostly up to about 92 µM; nearly all actives have a fitted effect of over 50% in size
In short: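 Wild-type HCT-116 cells were seeded at 1,500 per well, incubated overnight at 37 C, then exposed to compounds in DMSO for 2hr. Viability was read by CellTiter-Glo luminescence after 30min at room temperature.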

[14] = target: Thyrotropin receptor (Homo sapiens) (UniProt P16473); test: qHTS assay to identify small molecule antagonists of the thyroid stimulating hormone receptor (TSHR) signaling pathway (AID 1259385; calls by dose curve; note: nearly all actives have a fitted effect of over 20% in size)
Sequence of Thyrotropin receptor (Homo sapiens) (P16473 whole entry, looked up): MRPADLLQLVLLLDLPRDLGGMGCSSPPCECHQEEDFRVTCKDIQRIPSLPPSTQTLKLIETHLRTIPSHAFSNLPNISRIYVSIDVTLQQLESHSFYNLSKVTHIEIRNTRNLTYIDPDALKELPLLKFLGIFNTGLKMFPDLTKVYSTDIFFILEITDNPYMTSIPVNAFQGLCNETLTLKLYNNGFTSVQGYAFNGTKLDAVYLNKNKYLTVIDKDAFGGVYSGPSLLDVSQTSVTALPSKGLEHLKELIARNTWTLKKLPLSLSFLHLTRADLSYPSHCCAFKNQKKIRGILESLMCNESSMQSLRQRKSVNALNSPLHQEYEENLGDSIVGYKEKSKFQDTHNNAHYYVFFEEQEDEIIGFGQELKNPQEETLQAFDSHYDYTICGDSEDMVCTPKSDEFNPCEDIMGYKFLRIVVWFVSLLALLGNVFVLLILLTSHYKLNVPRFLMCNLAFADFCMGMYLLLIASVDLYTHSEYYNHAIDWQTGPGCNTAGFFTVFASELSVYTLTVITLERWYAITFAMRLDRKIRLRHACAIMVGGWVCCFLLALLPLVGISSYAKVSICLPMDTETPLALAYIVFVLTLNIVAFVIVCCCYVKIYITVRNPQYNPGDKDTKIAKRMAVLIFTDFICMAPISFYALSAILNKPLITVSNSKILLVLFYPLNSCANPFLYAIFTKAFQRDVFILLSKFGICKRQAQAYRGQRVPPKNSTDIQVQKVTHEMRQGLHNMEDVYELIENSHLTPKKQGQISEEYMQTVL
In short: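 TSHR-HEK293 cells were plated and held 18 h at 37C/5% CO2, then given compound plus Ro20-1724 and stimulated with TSH at 1.5 ng/mL final. After 30 min at room temperature, cAMP was detected with cAMP-d2/anti-cAMP-cryptate (1 h) by fluorescence.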

[15] = target: Estrogen receptor (Homo sapiens) (UniProt P03372); test: qHTS assay to identify small molecule antagonists of the estrogen receptor alpha (ER-alpha) signaling pathway using the BG1 cell line in the presence of 0.1 nM 17-beta-estradiol (AID 1259244); note: nearly all actives have a fitted effect of over 50% in size
Sequence of Estrogen receptor (Homo sapiens) (P03372 whole entry, looked up): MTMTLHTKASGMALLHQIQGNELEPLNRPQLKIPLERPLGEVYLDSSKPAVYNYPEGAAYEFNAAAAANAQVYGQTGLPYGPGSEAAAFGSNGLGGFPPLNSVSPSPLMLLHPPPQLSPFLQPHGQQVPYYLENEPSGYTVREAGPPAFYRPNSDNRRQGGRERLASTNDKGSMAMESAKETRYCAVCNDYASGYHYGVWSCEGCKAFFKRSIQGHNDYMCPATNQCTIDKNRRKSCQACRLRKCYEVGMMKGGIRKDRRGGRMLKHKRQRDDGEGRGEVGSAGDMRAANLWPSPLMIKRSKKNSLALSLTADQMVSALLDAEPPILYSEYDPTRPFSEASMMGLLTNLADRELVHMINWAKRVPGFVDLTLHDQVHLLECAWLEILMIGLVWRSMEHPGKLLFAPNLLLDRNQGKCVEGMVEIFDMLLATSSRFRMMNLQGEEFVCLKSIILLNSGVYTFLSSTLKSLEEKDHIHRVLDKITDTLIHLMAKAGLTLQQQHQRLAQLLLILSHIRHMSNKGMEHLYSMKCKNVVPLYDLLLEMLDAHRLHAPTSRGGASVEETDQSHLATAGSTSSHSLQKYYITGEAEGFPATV
In short: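 Luciferase signal from VM7Luc4E2 ERE-reporter cells, co-dosed with test compound and 0.1 nM final 17beta-estradiol for 22 h, read with ONE-Glo.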

[16] = target: Estrogen receptor beta (Homo sapiens) (UniProt Q92731); test: qHTS assay to identify small molecule agonists of the estrogen receptor beta (ER-beta) signaling pathway (AID 1259377; active = well fitted activation curve with a large enough effect in the signal ratio in the repeat runs, not every such curve was filed as active; the % refers to the signal ratio)
Sequence of Estrogen receptor beta (Homo sapiens) (Q92731 whole entry, looked up): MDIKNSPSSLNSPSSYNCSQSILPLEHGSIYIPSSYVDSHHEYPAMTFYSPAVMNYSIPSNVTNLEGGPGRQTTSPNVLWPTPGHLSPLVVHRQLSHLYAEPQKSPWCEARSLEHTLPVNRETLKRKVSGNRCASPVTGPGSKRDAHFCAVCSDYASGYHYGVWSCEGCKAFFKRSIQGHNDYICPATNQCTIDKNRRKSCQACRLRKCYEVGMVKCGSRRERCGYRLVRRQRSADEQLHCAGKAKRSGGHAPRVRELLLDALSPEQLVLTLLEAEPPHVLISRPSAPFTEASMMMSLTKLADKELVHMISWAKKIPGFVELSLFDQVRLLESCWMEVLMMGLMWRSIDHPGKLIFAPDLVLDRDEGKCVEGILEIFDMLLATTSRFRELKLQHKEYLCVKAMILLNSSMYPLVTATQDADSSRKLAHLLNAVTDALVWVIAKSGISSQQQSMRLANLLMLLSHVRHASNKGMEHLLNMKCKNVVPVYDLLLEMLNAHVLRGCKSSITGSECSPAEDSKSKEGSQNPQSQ
In short: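 ER-beta-UAS-bla HEK293T (GripTite) cells carrying a UAS-driven beta-lactamase reporter, in medium with 2% charcoal-stripped FBS, were exposed to compounds for 16 hr at 37C; LiveBLAzer B/G FRET substrate was then added and fluorescence read after 2 hours at room temperature.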

[17] = qHTS assay to identify small molecule agonists of the estrogen receptor beta (ER-beta) signaling pathway - cell viability counter screen (AID 1259380); note: nearly all actives have a fitted effect of over 30% in size
In short: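 Compounds dissolved in DMSO were pin-transferred onto ER-beta-UAS-bla HEK293T cells that had settled 6 hr, and exposure ran 16 hr at 37C. Following the reporter read, CellTiter-Glo luminescence after 30 min at room temperature indicated cytotoxicity.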

[18] = target: Estrogen receptor (Homo sapiens) (UniProt P03372); test: qHTS assay to identify small molecule agonists of the estrogen receptor alpha (ER-alpha) signaling pathway in the presence of an antagonist (AID 1259383; calls by dose curve; note: top concentration of the series differs between compounds; nearly all actives have a fitted effect of over 15% in size)
In short: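 Luminescent ERE-luciferase reporter, VM7Luc4E2 cells (endogenous ER-alpha); 10.0nM ICI-182,780 final; 15-point compound titration; 22hr at 37C; ONE-Glo, 30min RT.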

[19] = target: Estrogen receptor beta (Homo sapiens) (UniProt Q92731); test: qHTS assay to identify small molecule antagonists of the estrogen receptor beta (ER-beta) signaling pathway (AID 1259378; active = well fitted inhibition curve with a large enough effect in the signal ratio in the repeat runs, not every such curve was filed as active; the % refers to the signal ratio)
In short: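 ER-beta-UAS-bla HEK293T (GripTite) cells in 2% charcoal-stripped FBS medium were preincubated 6 hr at 37C, dosed with compound, then stimulated with 1 nM E2 (final) for 16 hr; beta-lactamase reporter read by B/G FRET fluorescence after 2 hr substrate loading.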
% is set by controls: 0 for no effect and ±100 for the full control effect.

O=C(Oc1ccccc1)c1cccc(C(=O)Oc2ccccc2)c1
inactive: Potency [1] | Potency [2] | Potency [4] | Potency [5] | Potency [7] | Potency [8] | Potency [10] | outcome [11] | Potency [12]
active: Potency [3] 88.5 nM | Potency [6] 2290 nM | Potency [9] 644 nM

O=C1OC(OC(=O)c2cccnc2Nc2cccc(C(F)(F)F)c2)c2ccccc21 (configuration not stated)
inactive: Potency [1] | Potency [2] | Potency [3] | Potency [13] | Potency [4] | Potency [5] | Potency [6] | Potency [8] | Potency [9] | outcome [11] | Potency [14] | Potency [12]

O=S(=O)(O)c1cc(S(=O)(=O)O)c2ccc3c(S(=O)(=O)O)cc(S(=O)(=O)O)c4ccc1c2c43
inactive: viability change, negative = cytotoxic [1] -1.34% [at 19 µM] | activity, negative = inhibition [2] 1.23% [at 19 µM] | activity change, negative = inhibition [15] 0.118% [at 19 µM] | viability change, negative = cytotoxic [4] 1.66% [at 19 µM] | viability change, negative = cytotoxic [5] 0.116% [at 19 µM] | activity change [6] -2.01% [at 18.9 µM, active compounds read high] | activity change, negative = inhibition [7] 2.19% [at 19 µM] | activation [16] -3.15% [at 19 µM] | activity change, negative = cytotoxicity [8] 1.33% [at 19 µM] | activity change, negative = cytotoxicity [17] 1.19% [at 19 µM] | activation [9] 3.07% [at 19 µM] | activity change, negative = cytotoxicity [10] 6.71% [at 19 µM] | activation [18] -1.94% [at 19 µM] | cAMP activity change [11] 5.29% [at 18.9 µM] | activity change, negative = inhibition [14] -2.92% [at 19 µM] | activity change, negative = cytotoxicity [12] -2.62% [at 19 µM]

CCCC(O)C(O)CO (configuration not stated)
inactive: Potency [1] | Potency [2] | Potency [13] | Potency [4] | Potency [5] | Potency [6] | Potency [7] | Potency [19] | Potency [8] | Potency [9] | Potency [10] | outcome [11] | Potency [14] | Potency [12]

CCOC(=O)CC(C)O (configuration not stated)
inactive: Potency [1] | Potency [2] | Potency [3] | Potency [13] | Potency [4] | Potency [5] | Potency [6] | Potency [7] | Potency [16] | Potency [8] | Potency [17] | Potency [9] | Potency [10] | outcome [11] | Potency [14] | Potency [12]

COc1cccc(OC)c1O
inactive: Potency [1] | Potency [2] | Potency [3] | Potency [4] | Potency [5] | Potency [6] | Potency [7] | Potency [19] | Potency [8] | Potency [17] | Potency [9] | Potency [10] | outcome [11] | Potency [14] | Potency [12]

Brc1ccccn1
inactive: Potency [1] | Potency [15] | Potency [3] | Potency [13] | Potency [4] | Potency [5] | Potency [6] | Potency [7] | Potency [16] | Potency [19] | Potency [8] | Potency [17] | Potency [10] | Potency [18] | outcome [11] | Potency [14] | Potency [12]
